# Laboratory results: PubChem BioAssay
# The source made the active and inactive calls.
# Columns and labels:
# [1] = small molecules captured by biotinylated probe aFSTL3 – biochemical, small-molecule microarray, fluorescence 635/667, stem cell growth factor project, primary screen (AID 1064); conditions: higher = more signal;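 further: measures binding of the biotinylated anti-FSTL3 antibody to printed compounds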
# [2] = binders from COS7 lysate, DM2A8 probe, primary screen, torsin A project, cell lysate, small-molecule microarray, fluorescence 635/667 (AID 1065); conditions: higher = more signal, COS7 lysate expressing mutant human TOR1A
# [3] = small molecules captured by biotinylated probe aFGF2 – biochemical, small-molecule microarray, fluorescence 635/667, stem cell growth factor project, primary screen (AID 1067); conditions: higher = more signal;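 further: measures binding of biotinylated aFGF2 protein to printed compounds on slides; z-score merges feature fluorescence and signal-to-noise across triplicate slides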
# [4] = small molecules captured by biotinylated probe aFGF10 – biochemical, small-molecule microarray, fluorescence 635/667, stem cell growth factor project, primary screen (AID 1071); conditions: higher = more signal;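 further: score merges 667 nm spot intensity and signal to noise from triplicate slides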
# [5] = target: Neurogenic locus notch homolog protein 2 (Homo sapiens) (UniProt Q04721); test: small molecules binding Notch2 protein – biochemical, small-molecule microarray, 635 nm fluorescence, stem cell growth factors, primary screen (AID 1073); conditions: higher = more signal
# [6] = target: Pro-neuregulin-1, membrane-bound isoform (Homo sapiens) (UniProt Q02297); test: small molecules binding neuregulin-1 protein – biochemical, small-molecule microarray, fluorescence 635/667, psychiatric disease protein project, primary screen (AID 1075); conditions: NRG1 binding, 635 nm fluorescence, higher = more signal;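 further: score combines 667 nm spot fluorescence with signal to noise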
# [7] = test system: Neuregulin-1 EGF-like domain; test: small molecules binding NRG1 EGF domain – biochemical, small-molecule microarray, 635 nm fluorescence, primary screen (AID 1081); conditions: higher = more signal;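 further: binding of the protein to compounds printed on small-molecule microarray slides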
# [8] = FRG1 expression reporter modulators in myotubes – cell-based, C2C12 myotubes, firefly/Renilla luciferase, luminescence, FRG1 inhibition for FSHD, primary screen (AID 1084); conditions: FRG1 promoter luciferase, higher = more signal, called active from +8 up or from −8 down
# [9] = small molecules captured by biotinylated probe aFST – biochemical, small-molecule microarray, fluorescence 635/667, stem cell growth factor project, primary screen (AID 1086); conditions: higher = more signal;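 further: score merges 667 nm fluorescence with signal-to-noise of each printed compound spot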
# [10] = binders of probe aHhip on microarray, primary screen, stem cell growth factor project, biochemical, small-molecule microarray, fluorescence 635/667 (AID 1087); conditions: higher = more signal;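 further: score merges spot fluorescence at 667nm with spot signal to noise ratio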
# [11] = test system: PRMT1 (protein arginine N-methyltransferase 1); test: small molecules binding arginine methyltransferase PRMT1 – biochemical, small-molecule microarray, 635 nm fluorescence, primary screen (AID 1088); conditions: higher = more signal;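 further: binding of Prmt1 protein to compounds spotted on small-molecule microarray slides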
# [12] = growth effects on S. cerevisiae YJM789 – YJM789 clinical isolate, OD600, 24 h, basal, primary screen (AID 1089); conditions: higher = more signal, called active from +8 up or from −8 down;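 further: growth of clinical yeast isolate S. cerevisiae YJM 789 seeded 1000 cells per well; test concentration not given here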
# [13] = S. pombe growth modifiers, basal conditions – strain 972, OD600, 24 h, no modulator, primary screen (AID 1090);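 further: basal condition with compound alone and no growth modifier present; test concentration not given here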; conditions: S. pombe 972 growth, higher = more signal, called active from +8 up or from −8 down
# [14] = budding yeast growth modifiers under rapamycin – strain BY4716, OD600, 96 h, primary screen (AID 1091); further: test concentration not given here; conditions: S. cerevisiae BY4716 + rapamycin, higher = more signal, called active from +8 up or from −8 down
# [15] = target: Torsin-1A-interacting protein 2 (Homo sapiens) (UniProt Q8NFQ8); test: small molecules binding lysate-expressed LULL1 – cell lysate, human LULL1 lysate, 635/667 nm fluorescence, primary screen (AID 1092); conditions: small-molecule microarray, hLULL1 lysate binding, 635 nm fluorescence; higher = more signal;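 further: probe is lysate of COS7 cells overexpressing human LULL1; score merges per-feature 667 nm fluorescence with signal-to-noise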
# [16] = optical density change of DRC41 E. coli – strain DRC41, OD650, 24 h, E. coli filamentation project, primary screen (AID 1093);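 further: MC1000 strain lacking acrAB efflux and sulA so SOS filamentation is blocked; test concentration not given here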; conditions: E. coli DRC41 growth, higher = more signal, called active from +8 up or from −8 down
# [17] = probe aLefty2 binding to arrayed compounds – biochemical, biotinylated probe, 635/667 nm fluorescence, primary screen (AID 1094); conditions: small-molecule microarray, higher = more signal;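 further: score merges spot fluorescence near 667 nm with spot signal-to-noise ratio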
# [18] = test system: Noggin (protein binding on small-molecule microarray); test: small molecules binding Noggin protein – biochemical, 635/667 nm fluorescence, primary screen (AID 1095); conditions: 635 nm fluorescence, higher = more signal;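 further: score merges 667 nm feature fluorescence with signal to noise over triplicate slides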
# [19] = target: Neurogenic locus notch homolog protein 3 (Homo sapiens) (UniProt Q9UM47); test: small molecules binding NOTCH3 protein – biochemical, 635/667 nm fluorescence, primary screen (AID 1096); conditions: small-molecule microarray, 635 nm fluorescence, higher = more signal
# [20] = probe aEGFR binding to arrayed compounds – biochemical, biotinylated probe, 635/667 nm fluorescence, primary screen (AID 1097); conditions: small-molecule microarray, higher = more signal;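 further: probe is a biotinylated anti-EGFR antibody binding compounds printed on slides; score combines fluorescence near 667 nm and signal to noise of each spot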
# Chain of Neurogenic locus notch homolog protein 3 (Homo sapiens) (Q9UM47 whole entry, looked up): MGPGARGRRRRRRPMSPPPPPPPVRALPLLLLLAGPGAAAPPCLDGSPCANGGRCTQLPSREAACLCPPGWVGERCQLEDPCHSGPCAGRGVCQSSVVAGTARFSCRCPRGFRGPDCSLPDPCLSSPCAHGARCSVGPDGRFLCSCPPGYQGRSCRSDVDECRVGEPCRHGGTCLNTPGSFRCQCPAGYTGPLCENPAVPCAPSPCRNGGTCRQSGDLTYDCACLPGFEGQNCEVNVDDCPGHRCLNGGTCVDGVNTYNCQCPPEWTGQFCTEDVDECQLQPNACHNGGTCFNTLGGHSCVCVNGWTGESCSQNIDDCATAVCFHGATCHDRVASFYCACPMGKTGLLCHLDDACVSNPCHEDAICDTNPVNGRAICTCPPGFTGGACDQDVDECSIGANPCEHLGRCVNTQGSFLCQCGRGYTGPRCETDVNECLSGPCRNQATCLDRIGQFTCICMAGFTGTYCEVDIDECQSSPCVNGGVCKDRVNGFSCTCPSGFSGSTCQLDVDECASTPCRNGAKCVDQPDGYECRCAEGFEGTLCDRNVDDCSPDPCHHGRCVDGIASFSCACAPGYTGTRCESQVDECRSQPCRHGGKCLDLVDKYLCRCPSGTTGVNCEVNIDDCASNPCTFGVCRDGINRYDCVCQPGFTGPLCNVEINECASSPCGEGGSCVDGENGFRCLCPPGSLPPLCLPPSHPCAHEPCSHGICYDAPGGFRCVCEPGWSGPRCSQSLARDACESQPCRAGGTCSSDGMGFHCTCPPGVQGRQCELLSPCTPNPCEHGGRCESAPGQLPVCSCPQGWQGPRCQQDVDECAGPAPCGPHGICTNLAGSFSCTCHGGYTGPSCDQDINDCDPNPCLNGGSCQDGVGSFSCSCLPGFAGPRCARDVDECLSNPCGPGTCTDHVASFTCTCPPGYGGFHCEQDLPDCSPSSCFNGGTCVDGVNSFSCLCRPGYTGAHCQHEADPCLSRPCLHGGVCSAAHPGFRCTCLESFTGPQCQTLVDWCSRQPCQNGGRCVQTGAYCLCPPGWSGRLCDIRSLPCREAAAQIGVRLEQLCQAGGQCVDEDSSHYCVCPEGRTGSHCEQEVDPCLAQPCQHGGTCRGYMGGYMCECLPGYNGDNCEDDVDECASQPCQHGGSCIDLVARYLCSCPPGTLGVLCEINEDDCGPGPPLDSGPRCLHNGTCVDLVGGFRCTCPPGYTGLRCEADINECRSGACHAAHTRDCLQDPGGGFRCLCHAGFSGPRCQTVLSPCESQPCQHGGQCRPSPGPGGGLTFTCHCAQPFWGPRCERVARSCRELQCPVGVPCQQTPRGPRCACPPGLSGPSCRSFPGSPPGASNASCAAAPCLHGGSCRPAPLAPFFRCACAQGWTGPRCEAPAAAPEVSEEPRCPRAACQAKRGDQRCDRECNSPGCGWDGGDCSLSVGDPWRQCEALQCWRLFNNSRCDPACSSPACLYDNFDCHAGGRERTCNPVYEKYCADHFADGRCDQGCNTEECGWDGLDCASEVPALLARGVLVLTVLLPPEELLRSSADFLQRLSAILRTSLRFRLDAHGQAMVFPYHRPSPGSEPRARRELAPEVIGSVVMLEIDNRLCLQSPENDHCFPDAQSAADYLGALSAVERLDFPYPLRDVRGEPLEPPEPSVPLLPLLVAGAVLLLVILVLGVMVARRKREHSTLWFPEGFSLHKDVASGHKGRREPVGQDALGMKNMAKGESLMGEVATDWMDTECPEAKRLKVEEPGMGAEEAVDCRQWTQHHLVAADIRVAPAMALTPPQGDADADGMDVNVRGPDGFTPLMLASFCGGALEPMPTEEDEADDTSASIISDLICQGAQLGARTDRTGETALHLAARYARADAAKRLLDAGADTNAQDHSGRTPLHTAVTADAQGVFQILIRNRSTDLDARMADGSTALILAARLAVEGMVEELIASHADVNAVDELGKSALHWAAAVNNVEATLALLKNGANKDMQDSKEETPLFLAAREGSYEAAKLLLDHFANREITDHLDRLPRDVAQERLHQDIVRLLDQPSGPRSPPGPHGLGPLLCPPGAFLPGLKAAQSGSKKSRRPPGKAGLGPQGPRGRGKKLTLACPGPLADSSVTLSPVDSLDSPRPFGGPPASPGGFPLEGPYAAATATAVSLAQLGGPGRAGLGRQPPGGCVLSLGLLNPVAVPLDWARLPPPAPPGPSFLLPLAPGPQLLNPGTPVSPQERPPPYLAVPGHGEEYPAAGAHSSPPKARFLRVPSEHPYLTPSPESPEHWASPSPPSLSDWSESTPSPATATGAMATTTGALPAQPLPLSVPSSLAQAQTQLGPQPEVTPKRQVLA
# Chain of Pro-neuregulin-1, membrane-bound isoform (Homo sapiens) (Q02297 whole entry, looked up, the tested form may be a part, canonical isoform): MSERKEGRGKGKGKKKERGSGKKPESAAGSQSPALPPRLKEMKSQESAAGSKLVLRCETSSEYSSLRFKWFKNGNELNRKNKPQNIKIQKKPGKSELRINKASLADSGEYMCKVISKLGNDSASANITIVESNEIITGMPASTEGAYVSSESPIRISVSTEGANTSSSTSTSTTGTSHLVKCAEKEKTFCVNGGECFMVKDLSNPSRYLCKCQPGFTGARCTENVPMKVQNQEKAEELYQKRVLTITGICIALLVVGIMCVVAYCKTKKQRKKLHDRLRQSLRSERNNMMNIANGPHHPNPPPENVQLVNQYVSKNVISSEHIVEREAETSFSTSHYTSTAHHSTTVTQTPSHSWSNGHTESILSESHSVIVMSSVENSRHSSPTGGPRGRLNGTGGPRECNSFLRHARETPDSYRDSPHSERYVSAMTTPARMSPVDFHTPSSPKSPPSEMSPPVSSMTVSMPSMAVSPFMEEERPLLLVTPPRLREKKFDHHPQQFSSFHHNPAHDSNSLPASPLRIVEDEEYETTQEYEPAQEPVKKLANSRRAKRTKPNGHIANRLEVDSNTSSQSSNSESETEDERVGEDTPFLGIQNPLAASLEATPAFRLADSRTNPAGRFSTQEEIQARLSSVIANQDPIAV
# Chain of Torsin-1A-interacting protein 2 (Homo sapiens) (Q8NFQ8 whole entry, looked up): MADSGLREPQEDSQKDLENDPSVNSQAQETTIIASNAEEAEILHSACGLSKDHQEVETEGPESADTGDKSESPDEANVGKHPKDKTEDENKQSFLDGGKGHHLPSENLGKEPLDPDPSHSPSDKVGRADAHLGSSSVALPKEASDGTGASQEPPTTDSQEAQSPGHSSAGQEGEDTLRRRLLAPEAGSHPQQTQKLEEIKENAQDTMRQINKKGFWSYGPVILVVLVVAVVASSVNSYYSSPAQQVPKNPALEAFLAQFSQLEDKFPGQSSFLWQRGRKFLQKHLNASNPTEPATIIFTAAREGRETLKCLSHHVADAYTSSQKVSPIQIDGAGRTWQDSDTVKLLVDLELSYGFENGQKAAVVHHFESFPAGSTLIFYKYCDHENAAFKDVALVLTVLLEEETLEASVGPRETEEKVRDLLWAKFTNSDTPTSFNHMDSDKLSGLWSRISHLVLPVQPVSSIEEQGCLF
smiles,measurement,setting,value
CC(C)[C@@H](C(=O)O)n1cc(C2(O)CCCCC2)nn1,composite z-score,[1],-0.401
same,composite z-score,[2],-0.938
same,composite z-score,[3],-0.183
same,composite z-score,[4],0.78
same,composite z-score,[5],0.63
same,composite z-score,[6],0.394
same,composite z-score,[7],0.451
same,z-score,[8],0.356 (inactive)
same,composite z-score,[9],0.27
same,composite z-score,[10],-0.218
same,composite z-score,[11],0.629
same,z-score,[12],-0.791 (inactive)
same,z-score,[13],0.462 (inactive)
same,z-score,[14],-1.12 (inactive)
same,composite z-score,[15],1.02
same,z-score,[16],0.616 (inactive)
same,composite z-score,[17],-0.132
same,composite z-score,[18],0.731
same,composite z-score,[19],1.05
same,composite z-score,[20],-0.02
COC(=O)[C@@]1(Cc2ccc(OC)cc2)[C@H]2c3cc(C(=O)N4CCCC4)n(CCSCCO)c3C[C@H]2CN1C(=O)c1ccccc1,composite z-score,[1],0.32
same,composite z-score,[2],-0.399
same,composite z-score,[3],0.46
same,composite z-score,[4],0.651
same,composite z-score,[5],1.69
same,composite z-score,[6],1.86
same,composite z-score,[7],1.4
same,z-score,[8],-0.15 (inactive)
same,composite z-score,[9],1.3
same,composite z-score,[10],0.455
same,composite z-score,[11],0.416
same,z-score,[12],0.786 (inactive)
same,z-score,[13],1.72 (inactive)
same,z-score,[14],1.25 (inactive)
same,composite z-score,[15],3.38
same,z-score,[16],-0.647 (inactive)
same,composite z-score,[17],0.172
same,composite z-score,[18],-0.492
same,composite z-score,[19],0.671
same,composite z-score,[20],0.157
OCC1C=C(/C=C/c2ccccc2)CN1Cc1ccccc1Br (stereo not given),composite z-score,[1],-0.337
same,composite z-score,[2],0.422
same,composite z-score,[3],0.0619
same,composite z-score,[4],0.979
same,composite z-score,[5],1.42
same,composite z-score,[6],0.808
same,composite z-score,[7],0.331
same,z-score,[8],-1.8 (inactive)
same,composite z-score,[9],0.379
same,composite z-score,[10],-0.136
same,composite z-score,[11],0.94
same,z-score,[12],-0.486 (inactive)
same,z-score,[13],-11.3 (active)
same,z-score,[14],-1.4 (inactive)
same,composite z-score,[15],1.44
same,z-score,[16],1.58 (inactive)
same,composite z-score,[17],0.0265
same,composite z-score,[18],0.876
same,composite z-score,[19],0.854
same,composite z-score,[20],0.0339
COc1ccc(C#Cc2ccc3c(c2)[C@]2(C(=O)N3)[C@H](c3ccc(O)cc3)N3[C@H](c4ccccc4)[C@H](c4ccccc4)OC(=O)[C@H]3[C@@H]2C(=O)N2CCc3cc(OC)c(OC)cc3C2)cc1,composite z-score,[1],-0.284
same,composite z-score,[2],0.0877
same,composite z-score,[3],0.0106
same,composite z-score,[4],0.355
same,composite z-score,[5],0.84
same,composite z-score,[6],1.32
same,composite z-score,[7],1.26
same,z-score,[8],1.46 (inactive)
same,composite z-score,[9],0.464
same,composite z-score,[10],0.0505
same,composite z-score,[11],1.54
same,z-score,[12],1.74 (inactive)
same,z-score,[13],0.921 (inactive)
same,z-score,[14],1.93 (inactive)
same,composite z-score,[15],3.04
same,z-score,[16],-0.0389 (inactive)
same,composite z-score,[17],-0.189
same,composite z-score,[18],1.68
same,composite z-score,[19],1.07
same,composite z-score,[20],-0.0381
CC(=O)Nc1cc(Br)ccc1C(=O)NCc1ccccc1,composite z-score,[1],-0.16
same,composite z-score,[2],-0.0459
same,composite z-score,[3],0.0213
same,composite z-score,[4],-0.0284
same,composite z-score,[5],0.359
same,composite z-score,[6],0.685
same,composite z-score,[7],1.23
same,z-score,[8],0.0163 (inactive)
same,composite z-score,[9],-0.0314
same,composite z-score,[10],-0.226
same,composite z-score,[11],0.717
same,z-score,[12],-1.76 (inactive)
same,z-score,[13],-6.28 (inactive)
same,z-score,[14],-1.98 (inactive)
same,composite z-score,[15],2.06
same,z-score,[16],0.0591 (inactive)
same,composite z-score,[17],-0.0778
same,composite z-score,[18],-0.0557
same,composite z-score,[19],0.199
same,composite z-score,[20],-0.111
C=CCNC(=O)[C@H]1[C@@H]2C(=O)O[C@@H](c3ccccc3)[C@@H](c3ccccc3)N2[C@@H](c2ccc(OCCO)cc2)[C@]12C(=O)Nc1ccc(C#CCC(C(=O)OC)C(=O)OC)cc12,composite z-score,[1],-0.378
same,composite z-score,[2],0.632
same,composite z-score,[3],0.0501
same,composite z-score,[4],0.441
same,composite z-score,[5],1.17
same,composite z-score,[6],1.17
same,composite z-score,[7],1.18
same,z-score,[8],0.0693 (inactive)
same,composite z-score,[9],0.452
same,composite z-score,[10],0.0373
same,composite z-score,[11],1.56
same,z-score,[12],1.63 (inactive)
same,z-score,[13],1.79 (inactive)
same,z-score,[14],5.79 (inactive)
same,composite z-score,[15],2.74
same,z-score,[16],0.0251 (inactive)
same,composite z-score,[17],0.187
same,composite z-score,[18],0.608
same,composite z-score,[19],1.08
same,composite z-score,[20],-0.004
CC(=O)n1cc(C(O)C2C=CC3C(=O)NC(=O)C3N2Nc2ccccn2)c2ccccc21 (stereo not given),composite z-score,[1],0.125
same,composite z-score,[2],0.0908
same,composite z-score,[3],-0.0583
same,composite z-score,[4],0.122
same,composite z-score,[5],0.887
same,composite z-score,[6],0.298
same,composite z-score,[7],1.27
same,z-score,[8],1.15 (inactive)
same,composite z-score,[9],0.221
same,composite z-score,[10],-0.179
same,composite z-score,[11],0.553
same,z-score,[12],0.505 (inactive)
same,z-score,[13],0.777 (inactive)
same,z-score,[14],0.171 (inactive)
same,composite z-score,[15],0.134
same,z-score,[16],-0.965 (inactive)
same,composite z-score,[17],-0.0594
same,composite z-score,[18],0.187
same,composite z-score,[19],0.375
same,composite z-score,[20],-0.0084
C=CC[C@]1(C(N)=O)COC(c2ccc(OCCCO)cc2)=N1,composite z-score,[1],-0.123
same,composite z-score,[2],0.38
same,composite z-score,[3],-0.0407
same,composite z-score,[4],0.282
same,composite z-score,[5],0.85
same,composite z-score,[6],0.0632
same,composite z-score,[7],1.09
same,z-score,[8],-0.25 (inactive)
same,composite z-score,[9],0.418
same,composite z-score,[10],-0.0645
same,composite z-score,[11],0.322
same,z-score,[12],0.924 (inactive)
same,z-score,[13],-1.09 (inactive)
same,z-score,[14],-1.09 (inactive)
same,composite z-score,[15],1.38
same,z-score,[16],1.27 (inactive)
same,composite z-score,[17],0.301
same,composite z-score,[18],0.27
same,composite z-score,[19],-0.769
same,composite z-score,[20],-0.139
CCCNC(=O)[C@@H]1c2ccccc2C(=O)N(Cc2ccccc2OC)[C@H]1c1ccc(CO)cc1,composite z-score,[1],-0.148
same,composite z-score,[2],1.34
same,composite z-score,[3],-0.0058
same,composite z-score,[4],0.479
same,composite z-score,[5],0.901
same,composite z-score,[6],1.66
same,composite z-score,[7],0.977
same,z-score,[8],-2.3 (inactive)
same,composite z-score,[9],0.274
same,composite z-score,[10],-0.201
same,composite z-score,[11],0.286
same,z-score,[12],0.105 (inactive)
same,z-score,[13],-0.19 (inactive)
same,z-score,[14],0.353 (inactive)
same,composite z-score,[15],3.06
same,z-score,[16],0.387 (inactive)
same,composite z-score,[17],-0.139
same,composite z-score,[18],0.986
same,composite z-score,[19],1.11
same,composite z-score,[20],-0.142
O=C1C2C=CC(C(O)COCc3ccccc3)N(Nc3ccc([N+](=O)[O-])cc3)C2C(=O)N1c1ccccc1 (stereo not given),composite z-score,[1],0.0903
same,composite z-score,[2],-0.58
same,composite z-score,[3],-0.0004
same,composite z-score,[4],1.14
same,composite z-score,[5],1.57
same,composite z-score,[6],0.661
same,composite z-score,[7],1.32
same,z-score,[8],0.123 (inactive)
same,composite z-score,[9],1.44
same,composite z-score,[10],-0.145
same,composite z-score,[11],1.46
same,z-score,[12],-0.464 (inactive)
same,z-score,[13],1.12 (inactive)
same,z-score,[14],2.16 (inactive)
same,composite z-score,[15],2.83
same,z-score,[16],0.547 (inactive)
same,composite z-score,[17],0.168
same,composite z-score,[18],0.661
same,composite z-score,[19],1.09
same,composite z-score,[20],-0.0072
